In PubChem BioAssay AID504753 (Sanford-Burnham Center for Chemical Genomics, 2011):
The whole screen tested about 2,400 compounds, of which about 820 (34%) were called active.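 Rule for the calls: active = inhibition of at least 50% at 20 µM in any single replicate; inactive = the rest.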 A selection follows.

What follows are molecules tested on glucose-6-phosphate dehydrogenase-6-phosphogluconolactonase (PfGluPho), Plasmodium falciparum 3D7 (assay: malaria parasite PfGluPho enzyme inhibition – biochemical, fluorescence intensity, single concentration, confirmation (AID 504753;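 note: 0% = DMSO with substrate and 100% = DMSO lacking glucose-6-phosphate substrate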)). Details: recombinant PfGluPho, NADPH-diaphorase-resazurin fluorescence; at 20 µM; hits give high values.

Q: `O=C1NC(=O)N(c2ccccc2)C(=O)/C1=C/c1ccc([N+](=O)[O-])s1` was tested. Which inhibition did it give?
A: 64.4% (active)

Q: Which inhibition does the source give for `COc1cccc(-c2nc3ccc(N4CCN(C)CC4)cc3[nH]2)c1` here?
A: 13.5% (inactive)

Q: `COC(=O)N(c1ccc(OC)cc1)P1(=S)OCCC(C)O1` (stereo not given) was tested. Which inhibition did it give?
A: 34.3% (inactive)

Q: Which inhibition does the source give for `Cc1cc(C)c2c(c1)NP(=S)(c1ccccc1)N2` (stereo not given) here?
A: -21% (inactive)

Q: Which inhibition does the source give for `O=C(CSC1c2ccccc2-c2ccccc21)N/N=C/c1ccccc1` here?
A: 35.3% (inactive)
